Laboratory results as given in PubChem BioAssay AID1159580 (chemical genetic matrix, 2015).
About 2,000 (36%) of roughly 5,500 compounds were called active. Another 18% or so got no clear call; they are omitted. Rule as the data show it: active = normalized growth mostly below about 0.91 (no sharp cut-off); inconclusive = no clear call, values can overlap the other calls; inactive = mostly above about 0.92. Some of the results follow.

Assay: chemical genetic growth profiling, strain panel (AID 1159580);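 also: tested at 20 µM; growth read once vehicle control cultures reached saturation at 30 °C; 1 = growth at the plate median or of vehicle wells; lower values mean less growth of the strain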
Details: S. cerevisiae deletion strains, growth OD

Measured: normalized growth

Cc1noc(C)c1-c1nc(-c2cc(C(F)(F)F)cc(C(F)(F)F)c2)no1
inactive: locus YAL013W, strain DEP1, active compounds read low 1.02 | locus YBR229C, strain ROT2, active compounds read low 1.01 | locus YCL061C, strain MRC1, active compounds read low 0.992 | locus YDL101C, strain DUN1, active compounds read low 1.02 | locus YDL134C, strain PPH21, active compounds read low 1.01 | locus YDR150W, strain NUM1, active compounds read low 0.983 | locus YEL061C, strain CIN8, active compounds read low 1.01 | locus YGR078C, strain PAC10, active compounds read low 1.01 | locus YHR030C, strain SLT2, active compounds read low 1.03 | locus YHR087W, strain rtc3, active compounds read low 1 | locus YJL187C, strain SWE1, active compounds read low 1 | locus YJR043C, strain POL32, active compounds read low 1 | locus YJR075W, strain HOC1, active compounds read low 0.999 | locus YLR039C, strain RIC1, active compounds read low 1.06 | locus YLR058C, strain SHM2 (second series), active compounds read low 0.993 | locus YLR085C, strain ARP6, active compounds read low 1.03 | locus YLR262C, strain YPT6, active compounds read low 1.03 | locus YML094W, strain GIM5, active compounds read low 1.07 | locus YMR219W, strain ESC1, active compounds read low 0.998 | locus YMR263W, strain SAP30, active compounds read low 0.981 | locus YMR307W, strain GAS1, active compounds read low 0.99 | locus YNL128W, strain TEP1, active compounds read low 1.02 | locus YNL153C, strain GIM3, active compounds read low 1 | locus YNL298W, strain CLA4 (second series), active compounds read low 1 | locus YNL322C, strain KRE1, active compounds read low 1.01 | locus YNR030W, strain Alg12, active compounds read low 1.03 | locus YPL055C, strain LGE1, active compounds read low 1.05 | locus YPL241C, strain CIN2, active compounds read low 1.01 | locus YPR135W, strain CTF4, active compounds read low 1.07
